# HP1b binding inh = HP1-beta chromodomain-methylated histone interaction inhibition; AlphaScreen HP1-beta / biotin-H3K9me3 peptide binding; hit rate 0.56% among 390,000; Potency, µM (top dose mostly 114 µM), inactives show at the top dose activity change, negative = inhibition, most hits filed as inhibitors; P83916; also: nearly all actives have a fitted effect of over 70% in size
#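 Compound inhibition of the preformed complex between 50 nM HP1-beta and 50 nM biotinylated H3K9me3 peptide was read by AlphaScreen. Buffer was PBS pH 7.4 with 0.01% Tween-20. Incubations ran 30 min at room temperature, with 10 ug/mL donor/acceptor beads.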
# BAZ2B block = blocks human BAZ2B | Q9UIF8 | AlphaScreen BAZ2B-H3K14Ac peptide displacement | Potency, µM (top dose mostly 114 µM), inactives show at the top dose activity change, negative = inhibition, actives largely listed as inhibitors | hit rate 4.4% among 360,000 | AID 504333; also: % is scaled to controls: 0 for no effect and ±100 for the full control effect; nearly all actives have a fitted effect of over 60% in size
#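 AlphaScreen luminescence quantifies BAZ2B engagement of H3K14Ac peptide; the protein and biotinylated peptide are both at 50 nM final, buffer PBS pH 7.4 with 0.01% Tween-20, all steps at room temperature.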
# G9a inh = G9a (human) methyltransferase inhibition; Q96KQ7; G9a H3K9 monomethylation, AlphaScreen, 2 h; Potency, µM (highest dose often 102 µM), inactives show top-dose activity, negative = inhibition, usual class: inhibitors; hit rate 8.8% among 350,000; AID 504332; also: % is scaled to controls: 0 for no effect and ±100 for the full control effect; nearly all actives have a fitted effect of over 75% in size
#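 Step 1: enzyme (final 20 nM) with compound, 15 min RT. Step 2: substrate peptide 500 nM and SAM 20 uM, 2 h RT. Step 3: anti-H3K9me1 antibody and AlphaScreen beads, 10 min, then plate read.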
# L3MBTL1 inh = L3MBTL1 (human) inhibition. Q9Y468. AlphaScreen L3MBTL1–H3K9me1 peptide binding. Potency, µM (top dose mostly 57.1 µM), for the others: at the top dose activity, negative = inhibition, actives largely listed as inhibitors. hit rate 0.66% among 230,000. AID 485360; also: % is scaled to controls: 0 for no effect and ±100 for the full control effect; nearly all actives have a fitted effect of over 60% in size
# Target sequence (Q9Y468 whole entry, looked up): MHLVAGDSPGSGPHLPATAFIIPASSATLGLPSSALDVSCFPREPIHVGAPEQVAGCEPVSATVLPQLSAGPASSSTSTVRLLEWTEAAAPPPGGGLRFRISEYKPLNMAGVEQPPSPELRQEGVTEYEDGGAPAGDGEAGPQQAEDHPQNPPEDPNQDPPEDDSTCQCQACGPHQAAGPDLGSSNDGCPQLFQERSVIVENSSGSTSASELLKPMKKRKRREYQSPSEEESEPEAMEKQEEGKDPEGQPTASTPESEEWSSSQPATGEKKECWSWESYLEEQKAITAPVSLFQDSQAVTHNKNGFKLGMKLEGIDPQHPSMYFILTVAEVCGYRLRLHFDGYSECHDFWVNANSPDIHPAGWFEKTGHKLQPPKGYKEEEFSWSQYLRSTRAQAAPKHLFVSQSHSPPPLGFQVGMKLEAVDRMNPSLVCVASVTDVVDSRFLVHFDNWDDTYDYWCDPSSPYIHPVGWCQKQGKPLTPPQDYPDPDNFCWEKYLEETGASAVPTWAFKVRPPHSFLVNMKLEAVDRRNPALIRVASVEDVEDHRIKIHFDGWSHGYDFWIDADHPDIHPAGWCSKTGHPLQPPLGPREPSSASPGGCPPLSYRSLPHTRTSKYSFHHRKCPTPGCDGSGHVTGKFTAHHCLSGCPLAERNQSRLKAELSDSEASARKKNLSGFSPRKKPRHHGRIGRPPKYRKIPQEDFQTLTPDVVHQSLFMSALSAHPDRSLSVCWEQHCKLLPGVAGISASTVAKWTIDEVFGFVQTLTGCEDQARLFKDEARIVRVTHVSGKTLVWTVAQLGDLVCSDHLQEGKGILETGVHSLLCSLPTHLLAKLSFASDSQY
#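 First, the protein-peptide complex forms for 30 min at room temperature (L3MBTL1 50 nM, biotinylated H3K9me1 peptide 75 nM). Next, compounds are pin-transferred and incubated 30 min. Finally, AlphaScreen beads are added and read after 30 min.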
# JMJD2A Tudor = JMJD2A Tudor domain (human) inhibition | O75164 | AlphaScreen JMJD2A-Tudor / H3K4me3 peptide binding | Potency, µM (doses to about 114 µM), for the others: at the highest dose activity change, negative = inhibition, actives largely listed as inhibitors | hit rate 4.4% among 390,000 | AID 504339; also: % is scaled to controls: 0 for no effect and ±100 for the full control effect; nearly all actives have a fitted effect of over 50% in size
# Sfp inh = blocks B. subtilis Sfp PPTase activity | Biochemical Sfp PPTase activity, qHTS | Potency, µM, inactives show largest response in the series, negative = inhibition, hits mostly inhibitors | hit rate 3.5% among 310,000 | AID 1490;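 also: the enzyme is Sfp with the accession as filed and its product quenches rhodamine fluorescence; 0% = enzyme reaction without inhibitor and -100% = no enzyme wells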
#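 Compounds were incubated with enzyme (final 15 nM) for 15 min at room temperature before substrate addition started the reaction. Fluorescence at 525 nm excitation, 598 nm emission was recorded immediately and after 30 minutes.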
# An asterisk follows results filed as active; ? = inconclusive; nt = no result shown; [ ] = remark or other dose. This is a sample that favours compounds with a hit; in the whole collection about 12% have one here. Calls follow the shape of the dose curve; as a rule, active = well fitted curve in the direction sought with a large enough effect; inconclusive = small, poorly fitted or top-dose-only effect, or another doubt; inactive = no such curve, though single readings can be large; an effect the other way counts as inactive or inconclusive. Potency is read from the fitted curve at half-maximal effect.
SMILES,HP1b binding inh,BAZ2B block,G9a inh,L3MBTL1 inh,JMJD2A Tudor,Sfp inh
S=C(NCc1ccc(Cl)c(Cl)c1)Nc1ccc2c(c1)OCO2,24%,?,-14%[59 µM],-22%,-3%,1%
Nc1ccc(C(CC(=O)O)n2cccc2)cc1 (stereo unspecified),?,79µM*,?,nt,?,13%
O=S(=O)(NCC1COc2ccccc2O1)c1ccc2ccccc2c1 (stereo unspecified),45%,11%,12%[59 µM],8%,-31%[57.1 µM],-10%
COC(=O)c1sc(C(F)(F)F)c(-c2ccccc2)c1S(=O)(=O)N1CCOCC1,39%,nt,nt,nt,1%,nt
CCC(=O)OCC(=O)C1(OC(=O)CC)C(C)CC2C3CCC4=CC(=O)C=CC4(C)C3(Cl)C(O)CC21C (stereo unspecified),nt,nt,-14%[2.33 µM],nt,nt,-2%
CCOc1cc(/C=C2/C(=O)N(c3ccccc3)N=C2C)ccc1OC(=O)c1ccco1,-21%,45µM*,?,-29%,56µM*,?
O=C(CSc1nnc(-c2ccc(O)cc2)o1)NNC(=O)c1ccncc1,8%,?,18µM*,nt,?,-9%
O=C(NCc1cnc2ccccn12)C1CCC(=O)N(Cc2ccccc2F)C1 (stereo unspecified),43%,-19%,-1%,nt,-3%,16%
CCOC(=O)c1ccc(S(=O)(=O)N2CCC(C(=O)OCC)CC2)cc1,7%,-5%,-7%[2.33 µM],12%,-10%,18%
CN(C)S(=O)(=O)c1ccc(N2CCCC2)c(C(=O)Nc2ccc(F)cc2F)c1,13%,8%,11µM*,10%,-11%,nt
CCCc1nnc(NC(=O)CCC(=O)N2CCN(CCOc3ccc(C)cc3)CC2)s1,32%,19%,24%[12.7 µM],3%[11.4 µM],-6%,-8%
C=CCN1C(=O)N/C(=C/c2ccc(N3CCOCC3)o2)C1=O,nt,1%,32µM*,1%,nt,?
O=C(CN1C=NS(=O)(=O)c2ccc(C(F)(F)F)cc21)Nc1cccc(C(F)(F)F)c1,60%,6%,-2%[59 µM],nt,-7%,nt
CS(=O)(=O)CCC(C(=O)Nc1cccc(C(F)(F)F)c1)N1Cc2ccccc2C1=O (stereo unspecified),33%,3%,-3%[59 µM],nt,-22%,nt
O=[N+]([O-])c1cccc(CN2CCN(c3cccc4[nH]ccc34)CC2)c1,-29%,?,32µM*,nt,56µM*,0%
Cn1c(Cc2ccccc2)nnc1SCC(=O)NC1CC1,18%,8%,9%,nt,-11%,8%
Cc1ccc(NN2C(=O)C=C(c3ccccc3)C2=O)cc1,-33%,-31%,10µM*,14%,-32%,11µM*
CS(=O)(=O)Nc1ccc(C2=NN(S(=O)(=O)c3ccc(F)cc3)C(c3ccco3)C2)cc1 (stereo unspecified),14%,-19%,50µM*,nt,-33%,50µM*
COc1ccc(-c2nc(C)c(C(C)=O)n2O)cc1,9%,-12%,-5%[12.7 µM],3%,?,-9%
CCOc1ccc(C2C3=C(CCCC3=O)Nc3ccc4ncccc4c32)cc1 (stereo unspecified),38%,-15%,nt,nt,-22%,-7%
CCOC(=O)C1=C(C)N(C)C(=O)NC1c1cc2c(cc1[N+](=O)[O-])OCO2 (stereo unspecified),15%,-38%,?,nt,-36%,50µM*
CC(=O)C1=C(O)C(=O)OC1c1ccc(Cl)cc1 (stereo unspecified),13%,-12%,50µM*,nt,14µM*,-9%
O=C(C1=C(O)C(=O)N(CC2CCCO2)C1c1ccccc1F)c1ccco1 (stereo unspecified),12%,-11%,40µM*,nt,-17%,5%
Cc1cccc(Oc2ccc3c(c2)Oc2ccccc2NC3=O)c1,-15%,50µM*,4%[59 µM],nt,50µM*,nt
CC(C)NCc1cc(Br)ccc1OCc1ccccc1,34%,-1%,-37%,8%,-5%,14%
SMILES,HP1b binding inh,BAZ2B block,G9a inh,L3MBTL1 inh,JMJD2A Tudor,Sfp inh
CCN1C(=O)/C(=C\c2ccco2)C(C(=O)OC)=C1C,-14%,?,?,-10%,?,6%
COCCCn1c(=S)[nH]c2c(sc3ccccc32)c1=O,-7%,-11%,?,nt,-35%,79µM*
CCOC(=O)N1CCC(NS(=O)(=O)c2ccc(C)c(Cl)c2)CC1,19%,-7%,-24%,-4%,-7%,5%
O=C(N/N=C/c1ccc(N2CCCCC2)o1)c1ccccc1[N+](=O)[O-],-10%,-9%,11µM*,3%,?,?
CC1CCN(CC(O)COCCOc2ccc(Br)cc2)CC1 (stereo unspecified),47%,9%,18%[59 µM],17%,4%[57.1 µM],15%
COC(=O)Cc1c(C)c2ccc(OCc3nn[nH]n3)c(C)c2oc1=O,34%,-28%,-39%[59 µM],nt,-18%,5%
Cc1nc2ccccc2c(=O)n1-c1cccc(NC(=O)c2cccs2)c1,25%,14%,-31%,-5%,-15%,nt
Nc1nc2c(ncn2C2CC(O)C(CO)O2)c(=O)[nH]1 (stereo unspecified),nt,nt,nt,nt,nt,-5%
COC(=O)C1(NC(=O)CNC(=O)OCc2ccccc2)CCCC1,12%,nt,nt,nt,-3%,nt
COc1ccc(O[C@H]2C=C[C@@H](c3ccccc3)O[C@@H]2CO/N=C(\C)CCC(=O)OC[C@H]2O[C@H](c3ccccc3)C=C[C@@H]2Oc2ccc(OC)cc2)cc1,nt,?,45µM*,-11%,nt,-5%
Cc1ccc(CNC(C)c2ccccc2)s1 (stereo unspecified),19%,0%,-4%[59 µM],nt,-5%,nt
COCCn1nnnc1C(c1cccs1)N1CCN(c2cc(C)ccc2C)CC1 (stereo unspecified),-16%,-37%,-44%[12.7 µM],nt,79µM*,-15%
Cc1cccc(NC(=O)Nc2cccc(C#N)c2)n1,5%,-5%,1%,0%,-28%,6%
Cc1ccc2nc(Nc3ccc(C)c(Cl)c3)c3nncn3c2c1,75%,3%,36%,nt,0%,-14%
C[C@H](C(=O)O)c1ccc2cc(O)ccc2c1,nt,nt,nt,nt,nt,4%
COc1ccc(NC(=O)Nc2cccs2)cc1Cl,-9%,?,?,nt,-18%,45µM*
O=C(NNc1nc2ccccc2s1)c1ccc(F)cc1,24%,6%,15%[59 µM],15%,-15%,-9%
CCN(Cc1ccccc1)Cc1ccc(OCc2ccccc2)cc1,-7%,?,nt,49%,28µM*,-28%
Cc1cccnc1Nc1nc(-c2ccccc2)cs1,8%,-21%,40µM*,nt,-15%,50µM*
COc1cccc2c1cc1c(=O)n(CC(=O)N3CCN(c4cccc(C)c4)C(C)C3)nc(C)n12 (stereo unspecified),79%,21%,22%[59 µM],nt,-15%,nt
CC(C)n1cc(/C=N/NC(=O)COc2cccc3cccnc23)c2ccccc21,29%,9%,45µM*,8%,-30%,?

# Assay outcomes as filed in PubChem.
